The text below walks through data of article PMC11006913.

Changes are numbered by the printed parent chain.

Holding throughout (experiment): PBM; 200 nM protein, PBS
Common to all, as to details: dsDNA, one strand shown

Assay [1] concerns the target NKX2-5 (Homo sapiens, UniProt P52952 125-210, R139K).
Assay [2] addresses HOXB4 (Homo sapiens, UniProt P17483 148-234).
Assay [3] concerns the target HOXB6 (Homo sapiens, UniProt P17509 132-218, K202E).
Assay [4] deals with HOXB4 (Homo sapiens, UniProt P17483 148-234, V174I).
Chain of HOXB4 (Homo sapiens, UniProt P17483 148-234, V174I) (P17483 148-234 V174I): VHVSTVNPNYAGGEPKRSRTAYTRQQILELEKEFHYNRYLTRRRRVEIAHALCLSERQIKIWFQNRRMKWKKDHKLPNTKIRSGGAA
Assay [5] deals with NKX2-5 (Homo sapiens, UniProt P52952 125-210).
Chain of NKX2-5 (Homo sapiens, UniProt P52952 125-210) (P52952 125-210): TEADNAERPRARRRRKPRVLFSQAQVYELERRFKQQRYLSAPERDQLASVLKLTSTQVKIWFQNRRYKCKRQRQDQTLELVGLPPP
Assay [6] has as its target T1, NKX2-4 (Homo sapiens, UniProt Q9H2Z4 175-261, P217L).
T1 sequence: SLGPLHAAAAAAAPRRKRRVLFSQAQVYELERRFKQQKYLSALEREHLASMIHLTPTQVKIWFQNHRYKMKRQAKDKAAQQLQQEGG

In assay [7] the target is T2, NKX2-4 (Homo sapiens, UniProt Q9H2Z4 175-261, T231S).
T2 sequence: T1 sequence with L43P, T57S

The target in assay [8] is T3, NKX2-4 (Homo sapiens, UniProt Q9H2Z4 175-261).
T3 sequence: T1 sequence with L43P

Assay [9] concerns the target T4, NKX2-6 (Homo sapiens, UniProt A6NCS4 118-204, R150C).
T4 sequence: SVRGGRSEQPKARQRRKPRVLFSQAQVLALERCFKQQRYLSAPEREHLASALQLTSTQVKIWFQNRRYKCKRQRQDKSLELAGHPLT

Assay [10] addresses T5, NKX2-6 (Homo sapiens, UniProt A6NCS4 118-204).
T5 sequence: T4 sequence with C33R

The target of assay [11] is T6, NKX2-4 (Homo sapiens, UniProt Q9H2Z4 175-261, R246Q).
T6 sequence: T1 sequence with L43P, R72Q

For assay [12], the target named is T7, NKX2-6 (Homo sapiens, UniProt A6NCS4 118-204, F151L).
T7 sequence: T4 sequence with C33R, F34L

For assay [13], the target named is NKX3-2 (Homo sapiens, UniProt P78367 192-278, P234S).
Chain of NKX3-2 (Homo sapiens, UniProt P78367 192-278, P234S) (P78367 192-278 P234S): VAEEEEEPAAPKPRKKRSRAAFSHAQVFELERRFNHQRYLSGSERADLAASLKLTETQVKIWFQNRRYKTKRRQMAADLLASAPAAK
In assay [14] the target is NKX3-2 (Homo sapiens, UniProt P78367 192-278).
Chain of NKX3-2 (Homo sapiens, UniProt P78367 192-278) (P78367 192-278): as the sequence (P78367 192-278 P234S) above, with S43P counted along it
Assay [15] has as its target ALX1 (Homo sapiens, UniProt Q15699 118-204, L144V).
Assay [16] has as its target ALX1 (Homo sapiens, UniProt Q15699 118-204, L144R).
Assay [17] concerns the target ALX1 (Homo sapiens, UniProt Q15699 118-204).
Assay [18] deals with T8, VENTX (Homo sapiens, UniProt O95231 78-163, R121Q).
T8 sequence: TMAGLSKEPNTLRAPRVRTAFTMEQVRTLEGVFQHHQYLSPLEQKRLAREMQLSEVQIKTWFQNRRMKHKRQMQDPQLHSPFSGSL

The target in assay [19] is T9, VENTX (Homo sapiens, UniProt O95231 78-163).
T9 sequence: T8 sequence with Q44R

The target of assay [20] is T10, VENTX (Homo sapiens, UniProt O95231 78-163, Y115F).
T10 sequence: T8 sequence with Y38F, Q44R

Chain of NKX2-5 (Homo sapiens, UniProt P52952 125-210, R139K) (P52952 125-210 R139K): as the sequence (P52952 125-210) above, with R15K counted along it
Chain of HOXB4 (Homo sapiens, UniProt P17483 148-234) (P17483 148-234): as the sequence (P17483 148-234 V174I) above, with I27V counted along it
Chain of HOXB6 (P17509 132-218 K202E): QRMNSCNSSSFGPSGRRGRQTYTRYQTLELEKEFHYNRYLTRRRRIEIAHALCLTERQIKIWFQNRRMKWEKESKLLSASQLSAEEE
Chain of ALX1 (Homo sapiens, UniProt Q15699 118-204, L144V) (Q15699 118-204 L144V): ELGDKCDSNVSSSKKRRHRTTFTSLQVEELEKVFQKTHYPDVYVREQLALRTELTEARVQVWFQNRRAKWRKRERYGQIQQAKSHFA
Chain of ALX1 (Homo sapiens, UniProt Q15699 118-204, L144R) (Q15699 118-204 L144R): as the sequence (Q15699 118-204 L144V) above, with V27R counted along it
Chain of ALX1 (Homo sapiens, UniProt Q15699 118-204) (Q15699 118-204): as the sequence (Q15699 118-204 L144V) above, with V27L counted along it

For the sequence ACGGCGGC, the binding signal in assay [1] was 9 upbm affinity estimate (log intensity, higher = more binding, comparable within an allelic series); in assay [2], 7.36 upbm affinity estimate (log intensity, higher = more binding, comparable within an allelic series); in [3] it was 8.91 upbm affinity estimate (log intensity, higher = more binding, comparable within an allelic series); in assay [4], 7.56 upbm affinity estimate (log intensity, higher = more binding, comparable within an allelic series); in [5] it was 8.98 upbm affinity estimate (log intensity, higher = more binding, comparable within an allelic series).

As for AAGTGGTA, the binding signal in assay [1] is 12.5 upbm affinity estimate (log intensity, higher = more binding, comparable within an allelic series); in assay [6], 12.4 upbm affinity estimate (log intensity, higher = more binding, comparable within an allelic series); in assay [7], 12.9 upbm affinity estimate (log intensity, higher = more binding, comparable within an allelic series); in assay [8], 12.3 upbm affinity estimate (log intensity, higher = more binding, comparable within an allelic series); in assay [9], 11.9 upbm affinity estimate (log intensity, higher = more binding, comparable within an allelic series); in assay [10], 13.4 upbm affinity estimate (log intensity, higher = more binding, comparable within an allelic series). Also, the binding signal is 12.9 upbm affinity estimate (log intensity, higher = more binding, comparable within an allelic series) in assay [11]; 10.7 upbm affinity estimate (log intensity, higher = more binding, comparable within an allelic series) in [12]; 12.8 upbm affinity estimate (log intensity, higher = more binding, comparable within an allelic series) in [13]; 12.5 upbm affinity estimate (log intensity, higher = more binding, comparable within an allelic series) in assay [5]; 12.9 upbm affinity estimate (log intensity, higher = more binding, comparable within an allelic series) in assay [14].

On to CTTCCGTC, for which the binding signal in assay [1] was 8.85 upbm affinity estimate (log intensity, higher = more binding, comparable within an allelic series); in assay [5], 8.77 upbm affinity estimate (log intensity, higher = more binding, comparable within an allelic series).

With CCGGCGCG, the binding signal is 8.28 upbm affinity estimate (log intensity, higher = more binding, comparable within an allelic series) in assay [1]; 6.28 upbm affinity estimate (log intensity, higher = more binding, comparable within an allelic series) in assay [15]; 6.34 upbm affinity estimate (log intensity, higher = more binding, comparable within an allelic series) in [16]; 6.04 upbm affinity estimate (log intensity, higher = more binding, comparable within an allelic series) in [17]; 8.51 upbm affinity estimate (log intensity, higher = more binding, comparable within an allelic series) in assay [5].

Turning to ATAAGTAC, the binding signal was 12.9 upbm affinity estimate (log intensity, higher = more binding, comparable within an allelic series) in [1]; 12.6 upbm affinity estimate (log intensity, higher = more binding, comparable within an allelic series) in assay [6]; 13 upbm affinity estimate (log intensity, higher = more binding, comparable within an allelic series) in assay [7]; 12.5 upbm affinity estimate (log intensity, higher = more binding, comparable within an allelic series) in [8]; 12 upbm affinity estimate (log intensity, higher = more binding, comparable within an allelic series) in [9]; 13.6 upbm affinity estimate (log intensity, higher = more binding, comparable within an allelic series) in [10]. Further, the binding signal is 13.1 upbm affinity estimate (log intensity, higher = more binding, comparable within an allelic series) in [11]; 10.9 upbm affinity estimate (log intensity, higher = more binding, comparable within an allelic series) in [12]; 12.5 upbm affinity estimate (log intensity, higher = more binding, comparable within an allelic series) in [13]; 12.7 upbm affinity estimate (log intensity, higher = more binding, comparable within an allelic series) in assay [5].

On to CGGGCTCC, for which the binding signal in [1] is 8.64 upbm affinity estimate (log intensity, higher = more binding, comparable within an allelic series); in [2], 6.66 upbm affinity estimate (log intensity, higher = more binding, comparable within an allelic series); in assay [18], 7.54 upbm affinity estimate (log intensity, higher = more binding, comparable within an allelic series); in [19] it was 6.97 upbm affinity estimate (log intensity, higher = more binding, comparable within an allelic series); in assay [20], 7.32 upbm affinity estimate (log intensity, higher = more binding, comparable within an allelic series); in assay [3], 8.71 upbm affinity estimate (log intensity, higher = more binding, comparable within an allelic series). Besides, the binding signal in [4] is 6.92 upbm affinity estimate (log intensity, higher = more binding, comparable within an allelic series); in assay [10] it was 9.11 upbm affinity estimate (log intensity, higher = more binding, comparable within an allelic series); in assay [12] it was 9.07 upbm affinity estimate (log intensity, higher = more binding, comparable within an allelic series); in assay [5], 8.58 upbm affinity estimate (log intensity, higher = more binding, comparable within an allelic series).

On to CACTTAGA, for which the binding signal in assay [1] is 12.6 upbm affinity estimate (log intensity, higher = more binding, comparable within an allelic series); in assay [9] it was 11.7 upbm affinity estimate (log intensity, higher = more binding, comparable within an allelic series); in [10], 13.6 upbm affinity estimate (log intensity, higher = more binding, comparable within an allelic series); in assay [12] it was 10.8 upbm affinity estimate (log intensity, higher = more binding, comparable within an allelic series); in assay [13], 12.6 upbm affinity estimate (log intensity, higher = more binding, comparable within an allelic series); in assay [5], 12.4 upbm affinity estimate (log intensity, higher = more binding, comparable within an allelic series). For the same sequence, the binding signal in assay [14] is 12.8 upbm affinity estimate (log intensity, higher = more binding, comparable within an allelic series).

In the case of AATAAGTG, the binding signal was 12.4 upbm affinity estimate (log intensity, higher = more binding, comparable within an allelic series) in [1]; 12.4 upbm affinity estimate (log intensity, higher = more binding, comparable within an allelic series) in assay [6]; 12.8 upbm affinity estimate (log intensity, higher = more binding, comparable within an allelic series) in [7]; 12.3 upbm affinity estimate (log intensity, higher = more binding, comparable within an allelic series) in assay [8]; 11.8 upbm affinity estimate (log intensity, higher = more binding, comparable within an allelic series) in [9]; 13.3 upbm affinity estimate (log intensity, higher = more binding, comparable within an allelic series) in assay [10]. Also, the binding signal is 12.9 upbm affinity estimate (log intensity, higher = more binding, comparable within an allelic series) in assay [11]; 10.7 upbm affinity estimate (log intensity, higher = more binding, comparable within an allelic series) in [12]; 12.4 upbm affinity estimate (log intensity, higher = more binding, comparable within an allelic series) in [5].

On to CCCGGCGG, for which the binding signal in assay [1] is 8.56 upbm affinity estimate (log intensity, higher = more binding, comparable within an allelic series); in [2], 7.64 upbm affinity estimate (log intensity, higher = more binding, comparable within an allelic series); in assay [4] it was 7.61 upbm affinity estimate (log intensity, higher = more binding, comparable within an allelic series); in assay [5] it was 8.58 upbm affinity estimate (log intensity, higher = more binding, comparable within an allelic series).
